Rows were chosen to be rich in hits. Some 17% of all compounds tested hit in one or more screens of this group.
HepG2 viability – counter-screen for TGF-b inhibitors: cytotoxicity in HepG2 cells; HepG2 CAGA-GFP viability, ATP luminescence, 18 h; Potency, µM (titrated, usually from 46.1 µM), for the others: at the highest dose activity change, negative = cytotoxicity, actives largely listed as cytotoxic; hit rate 0.76% among 410,000
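CellTiter-Glo luminescence gave cytotoxicity after 18 hours at 37 degrees C. The cells were HepG2 CAGA-GFP in 1% FBS DMEM, stimulated with 500 pg/mL TGF-beta after compound addition. %Activity was normalised to no-cell wells (complete cell-killing) and DMSO (no toxicity), and curves were fitted and classified.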
TDP1 cell CPT – DT40-hTDP1 cell growth loss with CPT. hit rate 12% among 420,000. chicken DT40 Tdp1-/-;hTDP1 cells + 20 nM CPT, ATP luminescence, 48 h. Potency, µM (highest dose often 46.2 µM), for the others: at the top dose activity change, negative = growth inhibition, usual class: inhibitors; also: % is scaled to controls: 0 for no effect and ±100 for the full control effect; nearly all actives have a fitted effect of over 55% in size
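Chicken DT40 Tdp1-/- cells stably complemented with human TDP1 were seeded at 400 cells/well in medium containing 20 nM camptothecin, exposed to pin-transferred compounds, and grown at 37 °C for at least 48 hr. Viability was read as ATP luminescence.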
ATXN2 expr inh – ATXN2 expression inhibition. HEK-293 ATXN2-luciferase reporter, luminescence, 24 h. Potency, µM (highest dose often 57 µM), for the others: top-dose activity change, negative = inhibition, actives largely listed as inhibitors. hit rate 0.72% among 360,000; also: % is scaled to controls: 0 for no effect and ±100 for the full control effect; nearly all actives have a fitted effect of over 55% in size
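qHTS (up to 57 uM final) was run with 24 h compound exposure of reporter cells at 37 °C. Each well was multiplexed: SteadyGlo luminescence measured ATXN2-luciferase expression after a fluorogenic Gly-Phe-AFC viability readout (25 uM final).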
TDP1 cell noCPT – qHTS for Inhibitors of human tyrosyl-DNA phosphodiesterase 1 (TDP1): qHTS in cells in absence of CPT | AID 686978, 2013 | Potency, µM (highest dose often 46.2 µM), without a hit: top-dose activity change, negative = growth inhibition, hits mostly inhibitors | hit rate 15% among 420,000 | DT40 Tdp1-/- hTDP1 cells, no CPT, ATP luminescence, 48 h; also: % is scaled to controls: 0 for no effect and ±100 for the full control effect; nearly all actives have a fitted effect of over 55% in size
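Luminescent ATP content (CellTiter-Glo) served as the growth readout. Knockout chicken DT40 cells expressing human TDP1 were exposed to compounds without camptothecin for a minimum 48 hr at 37 °C.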
TGFb SMAD3 inh – inhibitors of TGF-b signaling; HepG2 CAGA-GFP TGF-b/SMAD3 reporter, GFP fluorescence, 18 h; TGF-beta stimulated, 500 pg/mL final; hit rate 1.2% among 410,000; Potency, µM (highest dose often 46.1 µM), for the others: top-dose activity, negative = inhibition, most hits filed as inhibitors; AID 588855; also: % is scaled to controls: 0 for no effect and ±100 for the full control effect; nearly all actives have a fitted effect of over 65% in size
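Inhibition was scored as loss of TGF-beta-induced (500 pg/mL final, 18 hours, 37 degrees C) GFP in HEPG2 cells carrying a CAGA-GFP reporter, in DMEM with 1% FBS. Well GFP was summed per cell; Activity was normalised to unstimulated and stimulated DMSO wells, then concentration-response fitting.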
S2 tox – viability counter-screen for ATXN expression inhibitors | Potency, µM (top dose mostly 56.7 µM), hits mostly cytotoxic | hit rate 0.49% among 400,000 | S2 cells (HEK-293 line with an ATXN2-luciferase reporter) viability, CellTiter-Fluor protease fluorescence, 24 h; also: nearly all actives have a fitted effect of over 40% in size
Active calls of the source: *; i = inactive; u = inconclusive; x = no result given. Calls follow the shape of the dose curve; as a rule, active = well fitted curve in the direction sought with a large enough effect; inconclusive = small, poorly fitted or top-dose-only effect, or another doubt; inactive = no such curve, though single readings can be large; an effect the other way counts as inactive or inconclusive. Potency is read from the fitted curve at half-maximal effect.

SMILES | HepG2 viability | TDP1 cell CPT | ATXN2 expr inh | TDP1 cell noCPT | TGFb SMAD3 inh | S2 tox
CCn1c(-c2csc3c2CCCC3)n[nH]c1=S | -15% | 29µM* | 14% | 23µM* | 4% | i
CC1(C)OC(=O)C2=C(C[C@@H](CCc3ccccc3)O[C@@H]2c2ccc(Cl)cc2)O1 | x | u | -18% | u | x | i
Cc1ccc(C2=CN(Cc3ccccc3)CCC2=O)cc1 | -5% | 21µM* | 9% | u | 3% | i
COc1ccc(Nc2nc(-c3ccncc3)nc3ccccc23)cc1 | -30% | 21µM* | -20% | 10µM* | -8% | i
CCOC(=O)c1c(C)oc2nc(C)nc(N3CCN(c4ccccc4)CC3)c12 | -21% | 9.2µM* | u | 15µM* | u | u
CCc1ccc(NC(=O)C(=O)NCCN2CCN(C(=O)c3ccc(OC)cc3)CC2)cc1 | -14% | u | x | 13µM* | -3% | i
CC(C)(C)OC(=O)NCc1ccc(NC(=O)c2nc[nH]c2C(=O)NCCCNC(=O)c2[nH]cnc2C(=O)Nc2ccc(CNC(=O)OC(C)(C)C)cc2)cc1 | 8% | 13µM* | -15% | 26µM* | 5% | i
Cc1ccccc1NC(=O)Cc1nc(COC(=O)c2cc([N+](=O)[O-])ccc2NCCO)cs1 | -23% | u | -8% | u | u | i
Cc1cc(=O)[nH]c2c(C)cc(S(=O)(=O)N3CCCCC3)cc12 | -20% | -4% | 41% | -1% | 15% | i
CCOC(=O)c1c(-c2ccccc2)csc1NC(=O)CSc1nnc(C)s1 | 0% | 23µM* | -18% | u | u | i
CSCCC(NC(=O)COc1ccccc1)C(=O)N1CCN(c2ccccc2F)CC1 (centres undefined) | -5% | 15µM* | 1% | 23µM* | 2% | i
COC(=O)c1c(NC(=O)C(=O)N2CCOCC2)sc2c1CCCC2 | -12% | -18% | -12% | 3% | -9% | i
Nc1nc2ccc(Cl)cc2cc1C(=O)NCCc1c[nH]c2ccccc12 | x | 8.2µM* | u | u | x | u
Cc1cc(C)c2oc(=O)cc(CN3CCCCC3)c2c1 | 1% | -10% | -5% | -5% | 50% | i
COC(=O)/C=C/C(=O)Nc1cccnc1 | -56% | 16µM* | 19% | u | 0% | i
CC1=C(C(=O)Nc2ccc(C)c(C)c2)C2(CCCCCC2)OC1=O | -27% | 15µM* | x | u | 0% | x
Cc1cccnc1C(NC(=O)C1CCN(Cc2ccc3ccccc3n2)CC1)c1ccc(Cl)cc1 (centres undefined) | -27% | u | -7% | 16µM* | -19% | u
Cn1cc(C(=O)NCc2ccc(Cl)cc2)c(=O)c2cc(S(=O)(=O)N3CCCCCC3)ccc21 | 3% | u | 7% | 16µM* | -2% | i
CCCn1c(SCC(O)c2ccccc2)nc2ccccc21 (centres undefined) | -12% | -26% | x | u | u | x
COc1ccc2[nH]c(=O)c(CN(c3ccccc3OC)S(=O)(=O)c3ccccc3)cc2c1 | 3% | 16µM* | -12% | 15µM* | 0% | i
COc1ccc(/C=C/C(=O)c2cccs2)c(OC)c1 | x | 1.1µM* | x | 2.4µM* | x | x
O=C(CSc1nnc2ccc3ccccc3n12)c1ccc(F)cc1 | -7% | u | 14% | 16µM* | 24% | i
CCC(C)c1ccccc1N1CC(C(=O)Nc2ccc(C)c(S(=O)(=O)N3CCOCC3)c2)CC1=O (centres undefined) | 2% | u | 0% | u | -4% | i
COc1ccc(-c2nn(C)c(=O)[nH]2)cc1 | 4% | -7% | x | -7% | -7% | i
CNC(=O)COC(=O)/C=C/c1cn(-c2ccccc2)nc1-c1ccc2c(c1)OCCO2 | -10% | 9% | x | 2% | -1% | i
SMILES | HepG2 viability | TDP1 cell CPT | ATXN2 expr inh | TDP1 cell noCPT | TGFb SMAD3 inh | S2 tox
CCc1nc(SCC(=O)Nc2nc3c(s2)CCCC3)c2ccccc2n1 | -28% | 18µM* | -7% | 13µM* | -9% | i
Cc1c(Cl)cccc1NC(=O)CS(=O)(=O)c1ccccc1 | 6% | 17% | 27% | -10% | 4% | i
N#CC1=C(N)NC(SCc2ccccc2)=C(C#N)C12CCCC2 | 15% | u | -11% | 18µM* | -10% | i
O=C(/C=C/c1ccc2ccccc2n1)N1CCN(S(=O)(=O)c2ccccc2F)CC1 | -9% | 23µM* | x | 18µM* | u | u
CCOC(=O)C1=CCC(c2cccs2)N(S(=O)(=O)c2ccc(C)cc2)C1 (centres undefined) | -43% | u | -26% | u | u | i
O=C(OCc1cc(=O)n2ccsc2n1)c1ccc(OC(F)F)cc1 | 3% | 9% | -15% | -19% | 5% | i
CCOc1ccc(C2c3[nH]c4ccccc4c3CCN2C(=O)CSCc2ccc(F)cc2)cc1 (centres undefined) | -8% | u | x | u | -24% | x
COc1cc(-c2cnc3c(NC=O)cc(-c4ccc(S(C)(=O)=O)cc4)cn23)cc(OC)c1OC | -12% | 16µM* | -16% | 18µM* | 2% | u
Cc1cc(C)nc(/N=C(\N)Nc2cc([N+](=O)[O-])ccc2C)n1 | -3% | u | 196% | -21% | -4% | i
O=C(N/N=C/c1ccc(F)cc1)c1cccc(NC(=O)c2ccc(F)cc2)c1 | -28% | u | 8% | u | u | i
CC(C)CCNC(=O)NC(=O)CSc1ncccn1 | 2% | 3% | x | 5% | 1% | i
CCOc1ccccc1CNC(=O)c1ccc2c(c1)sc1nc(-c3cccc(OC)c3)cn12 | -15% | 8.2µM* | x | 8.2µM* | -1% | x

Assay outcomes deposited in PubChem by National Center for Advancing Translational Sciences (NCATS).
